NOD2-RIPK2 inh: NOD2-RIPK2 binding disruptors in cells, primary screen, fluorescence, CHO cells, BLA complementation; Receptor-interacting serine/threonine-protein kinase 2 (Homo sapiens), O43353; CCF4 ratio; inhibition, % at 4.98 µM; 360,000 compounds, 0.38% hits; in the data active means inhibition above about 21%;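 further: 0% = vehicle only and 100% = reference blocker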
TLR9-MyD88 inh: inhibitors of TLR9-MyD88 association in cells, primary screen, cell-based, CHO, BLA complementation, fluorescence; Toll-like receptor 9 (Homo sapiens) + Myeloid differentiation primary response protein …; CCF4 FRET ratio; inhibition, % at 4.98 µM; 340,000 compounds, 0.21% hits;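 active means inhibition above the mean over all tested compounds plus 3 SD, cut at about 21% in these data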;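 further: 0% = DMSO only wells and 100% = clavulanate BLA inhibitor control wells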
NTR1 agonist: agonists of human NTR1, primary screen, imaging, U2OS cells, beta-arrestin-GFP, high content; AID 493036, 2011; Neurotensin receptor type 1 (Homo sapiens), P30989; NTR1-U2OS beta-arrestin-GFP spot imaging, agonist mode; 330,000 compounds, 0.17% hits; activation, % at 20 µM;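 active means activation at or above 40% of the spot to cytoplasm intensity ratio, with at least 20 cells analyzed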;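 further: 0% = DMSO without peptide and 100% = 100 nM NTR1 peptide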
B2AR ag: beta2AR agonists driving receptor internalization, primary screen, cell-based, FAP fluorogen, flow cytometry; Am2.2-beta2AR cells; 340,000 compounds, 0.43% hits; AID 504454, 2011; response, % (test concentration not listed); Beta-2 adrenergic receptor (Homo sapiens), P07550;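 active means response above a set limit, near 3 SD of response in nonfluorescent compounds, cut at about 42% in these data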
ABHD5-PLIN5 inh: ABHD5-PLIN5 interaction inhibitors, primary screen, cell lysate, split luciferase complementation, luminescence; 360,000 compounds, 0.78% hits; Split G. princeps luciferase complementation, 4 h; Perilipin-5 (Homo sapiens) + 1-acylglycerol-3-phosphate O-acyltransferase ABHD5 (Homo …; inhibition, % at 4 µM;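 active means inhibition above the mean inhibition across every tested compound plus 3 SD, cut at about 22% in these data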;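 further: 0% = DMSO only wells and the 100% control is not disclosed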
Target sequence (Q00G26 whole entry, looked up): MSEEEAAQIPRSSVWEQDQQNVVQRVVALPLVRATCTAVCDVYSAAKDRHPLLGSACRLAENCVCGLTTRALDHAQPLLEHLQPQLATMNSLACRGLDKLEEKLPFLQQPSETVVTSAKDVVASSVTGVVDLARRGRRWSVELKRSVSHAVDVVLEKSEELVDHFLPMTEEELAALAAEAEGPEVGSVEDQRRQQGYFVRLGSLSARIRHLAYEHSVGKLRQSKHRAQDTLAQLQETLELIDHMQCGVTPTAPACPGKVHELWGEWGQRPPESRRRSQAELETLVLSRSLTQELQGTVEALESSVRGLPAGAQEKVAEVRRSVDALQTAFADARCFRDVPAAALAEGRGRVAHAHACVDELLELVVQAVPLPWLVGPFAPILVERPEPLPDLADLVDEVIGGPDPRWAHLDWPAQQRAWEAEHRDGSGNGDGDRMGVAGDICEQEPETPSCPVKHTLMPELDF
Target sequence (Q8WTS1 whole entry, looked up): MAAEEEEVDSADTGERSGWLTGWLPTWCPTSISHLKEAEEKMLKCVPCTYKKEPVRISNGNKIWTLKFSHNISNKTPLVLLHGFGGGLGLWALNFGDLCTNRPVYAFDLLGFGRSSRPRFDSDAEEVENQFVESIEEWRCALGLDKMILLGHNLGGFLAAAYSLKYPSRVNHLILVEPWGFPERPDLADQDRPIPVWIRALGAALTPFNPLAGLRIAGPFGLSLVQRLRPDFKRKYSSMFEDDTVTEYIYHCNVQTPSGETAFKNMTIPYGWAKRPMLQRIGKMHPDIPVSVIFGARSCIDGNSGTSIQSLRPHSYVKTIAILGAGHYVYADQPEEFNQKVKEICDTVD
TLR4-MyD88 BLA: inhibitors of TLR4-MyD88 association in cells, primary screen, cell-based, HeLa CL3-4, BLA complementation, FRET ratio | HeLa CL3-4 TLR4/MyD88 BLA complementation | AID 861, 2007 | inhibition, % at 8.4 µM | 200,000 compounds, 0.18% hits; in the data active means inhibition above about 25%;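 further: 0% = vehicle and 100% = reference inhibitor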
TLR9-MyD88 conf: TLR9-MyD88 association inhibitors, retest, confirmation, cell-based, CHO, BLA complementation, fluorescence, triplicate | 680 compounds, 51% hits | CCF4 FRET ratio | inhibition, % at 4.98 µM | shares compounds with TLR9-MyD88 inh;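 active means mean inhibition across three repeats above about 21% taken from the earlier screen, limit read from the data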;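 further: blue over green emission ratio reports constitutive TLR9 MyD88 association via BLA complementation; 0% = DMSO vehicle wells and 100% = clavulanate BLA inhibitor wells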
BLA counter: beta-lactamase reporter inhibitors in CHO cells, artefact control for TLR9-MyD88 binding inhibitor project, cell-based, fluorescence; CHO-BLA cells, CCF4 FRET ratio, BLA reporter; 680 compounds, 7% hits; shares compounds with TLR9-MyD88 inh; AID 540251, 2011; inhibition, % at 4.98 µM;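 active means mean inhibition above a 50% cutoff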;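 further: counterscreen of TLR9-MyD88 hits on CMV-driven BLA in CHO-K1 cells; 0% = DMSO alone and 100% = clavulanate blocking BLA; higher means less blue over green ratio so more BLA blockade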
TLR9 CHO tox: CHO cell viability loss – luminescence, single concentration, cytotoxicity control for TLR9-MyD88 binding inhibitor project. shares compounds with TLR9-MyD88 inh. TLR9-MyD88 CHO cells cytotoxicity. 680 compounds, 39% hits. inhibition, % at 4.98 µM; in the data active means inhibition above about 11%
An asterisk follows results filed as active; nt = no result shown. An excerpt weighted towards active compounds, which were near 1.5% of everything screened.

SMILES	NOD2-RIPK2 inh	TLR9-MyD88 inh	NTR1 agonist	B2AR ag	ABHD5-PLIN5 inh	TLR4-MyD88 BLA	TLR9-MyD88 conf	BLA counter	TLR9 CHO tox
Cc1ccc(-n2nc3c(c2NC(=O)c2c(F)cccc2Cl)CS(=O)(=O)C3)cc1C	21	22*	-1	-2	-1	nt	11	16	4
O=C(NC1CCCCC1)c1cccc2c1C(=O)c1ccc(N3CCC(Cc4ccccc4)CC3)cc1S2(=O)=O	21	80*	-1	6	-8	nt	37*	41	1
CSc1ncc(Cl)c(C(=O)Nc2nnc(SC)s2)n1	-9	2	1	2	1	-7	nt	nt	nt
COc1cc(C(O)c2nc(-c3ccc(C)c(C)c3)cs2)ccc1F (centres undefined)	-7	nt	nt	nt	-11	nt	nt	nt	nt
Cc1cccc(Cl)c1NC(=O)NCCCN1CCCCC1C (centres undefined)	-3	nt	nt	nt	-3	nt	nt	nt	nt
N#Cc1cccc(NC(=O)COC(=O)CCc2nc3ccccc3c(=O)[nH]2)c1	-6	21*	-2	0	-2	-12	-1	0	-2
N#CC1=C(N)OC2=C(CC/C2=C\c2ccccc2Cl)C1c1ccccc1Cl (centres undefined)	11	32*	6	-14	5	2	7	7	2
Cc1ccc(N2C(=O)Cc3ccccc3C2=O)cc1	-4	22*	1	7	2	nt	42*	40	0
Nc1c(C(=O)Nc2nccs2)sc2nc(-c3cccs3)cc(C(F)(F)F)c12	19	22*	-2	-339	-6	24	7	12	-4
O=C(O)CCC(=O)Nc1ccc(F)cc1	1	5	-1	-3	-7	3	nt	nt	nt
O=C(c1cc(-c2ccc(F)cc2)nc2ccccc12)N1CCC1	-8	-1	2	-2	-6	nt	nt	nt	nt
COC(=O)C1=C(C)N(CCC2=CCCCC2)C(=O)C1	-2	4	-1	-6	3	-1	nt	nt	nt
O=[N+]([O-])c1cc(S(=O)(=O)N2CCOCC2)ccc1N1CCCC1	-1	5	0	-18	2	-9	nt	nt	nt
O=c1c(C(c2ccccc2)c2c(O)nc3n(c2=O)CCCS3)c(O)nc2n1CCCS2	-1	0	-2	-1	7	-1	nt	nt	nt
O=C(C[n+]1cccc(CNC(=O)c2ccc(OC(F)F)cc2)c1)Nc1ccccc1Cl	-2	4	-1	1	5	-1	nt	nt	nt
CCc1ccc(/C=C2/C(=O)N(c3ccccc3)C(=S)N2CC(=O)OC)s1	3	29*	20	6	4	5	10	33	2
CCOC(=O)CCS(=O)(=O)c1nc(-c2ccccc2)cc(C(F)(F)F)n1	69*	33*	0	60*	58*	24	39*	13	97*
COc1ccccc1CNC(=O)Nc1nc(C(N)CCc2ccccc2)cs1 (centres undefined)	3	nt	nt	nt	-2	nt	nt	nt	nt
Cc1cc2c(cc1C)-n1nnnc1C(N1CCN(C(=O)OCc3ccccc3)CC1)C(=O)N2 (centres undefined)	4	nt	nt	nt	6	nt	nt	nt	nt
Cc1cccc(NC(=O)c2cc(-c3cc(Cl)ccc3O)n[nH]2)c1	-40	23*	2	2	-15	nt	-6	-2	-10
CC(NC(=O)OCc1ccccc1)C(=O)Oc1cc2oc(=O)cc(-c3ccccc3)c2cc1Cl (centres undefined)	38*	34*	1	2	-7	5	16	22	-10
Cc1nn(C)c(C)c1/C=N/NC(=O)CCn1nc(C)c([N+](=O)[O-])c1C	-1	28*	-1	4	-7	-4	-2	1	-1
N#CC1=C(N)Oc2cc(O)c(Cl)cc2C1c1ccccc1F (centres undefined)	1	22*	-1	-10	-7	nt	2	5	-2
CCOC(=O)COc1ccccc1/C=C\[N+](=O)[O-]	87*	33*	nt	51*	62*	22	47*	6	96*
COC(=O)c1ccc(-c2nn(C)c(=O)c3ccccc23)cc1	-14	15	1	-2	7	2	nt	nt	nt
SMILES	NOD2-RIPK2 inh	TLR9-MyD88 inh	NTR1 agonist	B2AR ag	ABHD5-PLIN5 inh	TLR4-MyD88 BLA	TLR9-MyD88 conf	BLA counter	TLR9 CHO tox
CC(C)NC(=O)C1(C)CN(S(C)(=O)=O)CC(=O)N1CCCn1ccnc1 (centres undefined)	0	nt	nt	nt	12	nt	nt	nt	nt
COc1ccc(C2CC(c3ccncc3)=NN2c2ccc(S(N)(=O)=O)cc2)cc1 (centres undefined)	37*	19	-1	-45	-1	nt	12	19	16*
CS(=O)(=O)c1ccc(C(=O)OCC(=O)NCc2cccs2)cc1[N+](=O)[O-]	10	22*	39	17	16	nt	29*	14	78*
Cc1cccc(NC(=O)CCN2C(=O)c3ccccc3S2(=O)=O)c1C	-15	21*	-2	-1	7	nt	4	1	-1
COc1ccccc1CNC(=O)Nc1nnc([C@H]2C[C@H](O)[C@@H](CO)O2)s1	-1	nt	nt	nt	-2	nt	nt	nt	nt
COc1ccc(/C=C2\C(=O)NC(=O)c3ccccc32)cc1OC	-5	31*	nt	18	-18	nt	54*	58*	26*
COc1ccc(OC)c(/C=C/c2nc3ccccc3[nH]c2=O)c1	14	28*	4	-6	5	nt	30*	32	0
CCCC(=O)Nc1ccc2c(c1)nc(CCN1CCN(c3ccccn3)CC1)n2C	-5	27*	2	-13	-4	nt	2	3	3
O=C(N/N=C\c1c[nH]c2ccccc12)c1ccc(O)cc1	3	21*	0	1	-2	nt	0	0	1
CCc1nc2c(OCC(=O)c3ccc(F)cc3)cccn2c1N(C)C(=O)C(C)C	-5	nt	nt	nt	-2	nt	nt	nt	nt
O=C(NCC1CCCO1)c1cccc2c1C(=O)c1ccc(N3CCC(Cc4ccccc4)CC3)cc1S2(=O)=O (centres undefined)	51*	32*	1	2	9	nt	23*	25	10
O=C(COC(=O)c1cc([N+](=O)[O-])ccc1Cl)NC1CCCC1	3	-14	0	-4	-10	nt	nt	nt	nt

Screening data from PubChem BioAssay.
